Data: PubChem BioAssay (NCATS)
Records with an inconclusive call do not appear. Calls of active or inactive are those of the source. The call rests on the fitted dose curve; in most records, active means well fitted cell-killing curve with a large enough effect; inconclusive means small, poorly fitted or top-dose-only effect, or effect the other way; inactive means flat fitted curve, though single readings scatter.

Legend:
Experiment in all cases: Primary qHTS to identify gynecologic anti-cancer compounds using libraries of approved drugs and bioactive compounds (AID 1345084); further: nearly all actives have a fitted effect of over 55% in size
CASKI = settings: Gynecologic cancer cell panel viability, ATPlite luminescence, 48 h; series mostly up to 57.5 µM
Procedure, shortened: (§1)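 Cells, 1,000 per well, plated 16 h, then exposed 48 h at 37 C to compounds. Viability by ATPlite luminescence after 15 min at room temperature.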

Es-2 = settings: Gynecologic cancer cell panel viability, ATPlite luminescence, 48 h; series mostly up to 57.5 µM
Procedure, shortened: as §1

HeLa = settings: Gynecologic cancer cell panel viability, ATPlite luminescence, 48 h; series mostly up to 57.5 µM
Procedure, shortened: as §1

Hek293T = settings: Gynecologic cancer cell panel viability, ATPlite luminescence, 48 h, control line for the selectivity index; series mostly up to 57.5 µM
Procedure, shortened: as §1

JEG-3 = settings: Gynecologic cancer cell panel viability, ATPlite luminescence, 48 h; series mostly up to 57.5 µM
Procedure, shortened: as §1

OV90 = settings: Gynecologic cancer cell panel viability, ATPlite luminescence, 48 h; series mostly up to 57.5 µM
Procedure, shortened: as §1

PA-1 = settings: Gynecologic cancer cell panel viability, ATPlite luminescence, 48 h; series mostly up to 57.5 µM
Procedure, shortened: as §1

SKOV3 = settings: Gynecologic cancer cell panel viability, ATPlite luminescence, 48 h; series mostly up to 57.5 µM
Procedure, shortened: as §1

Tov-21-G = settings: Gynecologic cancer cell panel viability, ATPlite luminescence, 48 h; series mostly up to 57.5 µM
Procedure, shortened: as §1

Tov112D = settings: Gynecologic cancer cell panel viability, ATPlite luminescence, 48 h; series mostly up to 57.5 µM
Procedure, shortened: as §1
On the % scale 0 is the no-effect control and ±100 the full control effect.

CCOc1c(N2CCOCC2)cnn(C)c1=O
inactive: Potency (CASKI) | Potency (Es-2) | Potency (HeLa) | Potency (Hek293T) | Potency (JEG-3) | Potency (OV90) | Potency (PA-1) | Potency (SKOV3) | Potency (Tov-21-G) | Potency (Tov112D)

CCOC(=O)C(=O)CCCCCCl
inactive: Potency (CASKI) | Potency (Es-2) | Potency (HeLa) | Potency (Hek293T) | Potency (JEG-3) | Potency (OV90) | Potency (PA-1) | Potency (SKOV3) | Potency (Tov-21-G) | Potency (Tov112D)

CCCCCC[C@@H](CCC)C(=O)O
inactive: Potency (CASKI) | Potency (Es-2) | Potency (HeLa) | Potency (Hek293T) | Potency (JEG-3) | Potency (OV90) | Potency (PA-1) | Potency (SKOV3) | Potency (Tov-21-G) | Potency (Tov112D)

CC(=O)[C@@]1(O)CC[C@H]2[C@@H]3C[C@H](C)C4=CC(=O)CC[C@]4(C)[C@H]3CC[C@@]21C
inactive: Potency (CASKI) | Potency (Es-2) | Potency (HeLa) | Potency (Hek293T) | Potency (JEG-3) | Potency (OV90) | Potency (PA-1) | Potency (SKOV3) | Potency (Tov-21-G) | Potency (Tov112D)

CCn1ccc(NS(=O)(=O)c2ccc(N)cc2)nc1=O
inactive: Potency (CASKI) | Potency (Es-2) | Potency (HeLa) | Potency (Hek293T) | Potency (JEG-3) | Potency (OV90) | Potency (PA-1) | Potency (SKOV3) | Potency (Tov-21-G) | Potency (Tov112D)

Cc1nn(-c2ccccc2)c(C)c1/C=N/N1CCN(Cc2ccccc2)CC1
inactive: Potency (CASKI) | Potency (Es-2) | Potency (HeLa) | Potency (Hek293T) | Potency (JEG-3) | Potency (OV90) | Potency (PA-1) | Potency (SKOV3) | Potency (Tov-21-G) | Potency (Tov112D)

COc1cc(NS(=O)(=O)c2ccc(N)cc2)nc(C)n1
inactive: Potency (CASKI) | Potency (Es-2) | Potency (HeLa) | Potency (Hek293T) | Potency (JEG-3) | Potency (OV90) | Potency (PA-1) | Potency (SKOV3) | Potency (Tov-21-G) | Potency (Tov112D)

NCC[C@H](O)C(=O)N[C@@H]1C[C@H](N)[C@@H](O[C@H]2O[C@H](CN)[C@@H](O)[C@H](O)[C@@H]2O)[C@H](O)[C@@H]1O[C@H]1O[C@H](CO)[C@@H](O)[C@H](N)[C@@H]1O
inactive: activity change, negative = cytotoxicity (CASKI) 11.8% [at 0.462 µM] | activity change, negative = cytotoxicity (Es-2) -2.07% [at 0.462 µM] | activity change, negative = cytotoxicity (HeLa) 16.7% [at 0.462 µM] | activity change, negative = cytotoxicity (Hek293T) 1.79% [at 0.462 µM] | activity change, negative = cytotoxicity (JEG-3) 1.19% [at 0.462 µM] | activity change, negative = cytotoxicity (OV90) -0.567% [at 0.462 µM] | activity change, negative = cytotoxicity (PA-1) 20.2% [at 0.462 µM] | activity change, negative = cytotoxicity (SKOV3) 13.9% [at 0.462 µM] | activity change, negative = cytotoxicity (Tov-21-G) 7.33% [at 0.462 µM] | activity change, negative = cytotoxicity (Tov112D) 1.97% [at 0.462 µM]

N[C@@H](Cc1cc(I)c(O)c(I)c1)C(=O)O
inactive: Potency (CASKI) | Potency (Es-2) | Potency (HeLa) | Potency (Hek293T) | Potency (JEG-3) | Potency (OV90) | Potency (PA-1) | Potency (SKOV3) | Potency (Tov-21-G) | Potency (Tov112D)

CO/N=C(\C(=O)O)c1csc(NC(=O)CCl)n1
inactive: Potency (CASKI) | Potency (Es-2) | Potency (HeLa) | Potency (Hek293T) | Potency (JEG-3) | Potency (OV90) | Potency (PA-1) | Potency (SKOV3) | Potency (Tov-21-G) | Potency (Tov112D)

CCO[C@H](Cc1ccc(OCCc2ccc(OS(C)(=O)=O)cc2)cc1)C(=O)O
inactive: Potency (CASKI) | Potency (Es-2) | Potency (HeLa) | Potency (Hek293T) | Potency (JEG-3) | Potency (OV90) | Potency (PA-1) | Potency (SKOV3) | Potency (Tov-21-G) | Potency (Tov112D)

CCCc1ncc(C(=O)O)s1
inactive: Potency (CASKI) | Potency (Es-2) | Potency (HeLa) | Potency (Hek293T) | Potency (JEG-3) | Potency (OV90) | Potency (PA-1) | Potency (SKOV3) | Potency (Tov-21-G) | Potency (Tov112D)

C[C@H](CN1CCCC1)C(=O)c1ccc(C(F)(F)F)cc1
inactive: Potency (CASKI) | Potency (Es-2) | Potency (HeLa) | Potency (Hek293T) | Potency (JEG-3) | Potency (OV90) | Potency (PA-1) | Potency (SKOV3) | Potency (Tov-21-G) | Potency (Tov112D)

c1ccc(C(O[C@H]2CCCN(CCc3ccc4c(c3)OCO4)C2)c2ccccc2)cc1
inactive: Potency (CASKI) | Potency (Es-2) | Potency (HeLa) | Potency (Hek293T) | Potency (JEG-3) | Potency (OV90) | Potency (PA-1) | Potency (SKOV3) | Potency (Tov-21-G) | Potency (Tov112D)

CO/N=C(/C(=O)N[C@@H]1C(=O)N2C(C(=O)OCOC(=O)C(C)(C)C)=C(C)CS[C@H]12)c1csc(N)n1
inactive: Potency (CASKI) | Potency (Es-2) | Potency (HeLa) | Potency (Hek293T) | Potency (JEG-3) | Potency (OV90) | Potency (PA-1) | Potency (SKOV3) | Potency (Tov-21-G) | Potency (Tov112D)

CCCc1ccc(OCC(=O)N2CCN(C(=O)COc3ccc(CCC)cc3OC)CC2)c(OC)c1
inactive: Potency (CASKI) | Potency (Es-2) | Potency (HeLa) | Potency (Hek293T) | Potency (JEG-3) | Potency (OV90) | Potency (PA-1) | Potency (SKOV3) | Potency (Tov-21-G) | Potency (Tov112D)

CC(=O)OCC(=O)Nc1cc(C#N)cc(NC(=O)COC(C)=O)c1Cl
inactive: Potency (CASKI) | Potency (Es-2) | Potency (HeLa) | Potency (Hek293T) | Potency (JEG-3) | Potency (OV90) | Potency (PA-1) | Potency (SKOV3) | Potency (Tov-21-G) | Potency (Tov112D)

O=C(CS(=O)Cc1ccco1)NC/C=C\COc1cc(CN2CCCCC2)ccn1 (stereo not given)
inactive: Potency (CASKI) | Potency (Es-2) | Potency (HeLa) | Potency (Hek293T) | Potency (JEG-3) | Potency (OV90) | Potency (PA-1) | Potency (SKOV3) | Potency (Tov-21-G) | Potency (Tov112D)

CC(C)=CCC/C(C)=C/CC/C(C)=C/CCC(=O)OC/C=C(\C)CCC=C(C)C
inactive: Potency (CASKI) | Potency (Es-2) | Potency (HeLa) | Potency (Hek293T) | Potency (JEG-3) | Potency (OV90) | Potency (PA-1) | Potency (SKOV3) | Potency (Tov-21-G) | Potency (Tov112D)

CN(C)C(=O)CNC(=O)Cc1ccccc1
inactive: Potency (CASKI) | Potency (Es-2) | Potency (HeLa) | Potency (Hek293T) | Potency (JEG-3) | Potency (OV90) | Potency (PA-1) | Potency (SKOV3) | Potency (Tov-21-G) | Potency (Tov112D)

Oc1cccc2[nH]ccc12
inactive: Potency (CASKI) | Potency (Es-2) | Potency (HeLa) | Potency (Hek293T) | Potency (JEG-3) | Potency (OV90) | Potency (PA-1) | Potency (SKOV3) | Potency (Tov-21-G) | Potency (Tov112D)

CC(=O)OC[C@H]1O[C@@H](OC(C)=O)[C@H](OC(C)=O)[C@@H]1OC(C)=O
inactive: Potency (CASKI) | Potency (Es-2) | Potency (HeLa) | Potency (Hek293T) | Potency (JEG-3) | Potency (OV90) | Potency (PA-1) | Potency (SKOV3) | Potency (Tov-21-G) | Potency (Tov112D)

COC(=O)c1cc(Cl)c(NC(C)=O)cc1OC
inactive: Potency (CASKI) | Potency (Es-2) | Potency (HeLa) | Potency (Hek293T) | Potency (JEG-3) | Potency (OV90) | Potency (PA-1) | Potency (SKOV3) | Potency (Tov-21-G) | Potency (Tov112D)

COc1ccc(OC(=O)N(CC(=O)O)Cc2ccc(OCCc3nc(-c4ccccc4)oc3C)cc2)cc1
inactive: Potency (CASKI) | Potency (Es-2) | Potency (HeLa) | Potency (Hek293T) | Potency (JEG-3) | Potency (OV90) | Potency (PA-1) | Potency (SKOV3) | Potency (Tov-21-G) | Potency (Tov112D)

C[C@@H]1C[C@H]2[C@@H]3CCC4=CC(=O)C=C[C@]4(C)[C@@]3(F)[C@@H](O)C[C@]2(C)[C@@]1(O)C(=O)COC(=O)c1ccncc1
inactive: Potency (CASKI) | Potency (Es-2) | Potency (HeLa) | Potency (Hek293T) | Potency (JEG-3) | Potency (OV90) | Potency (PA-1) | Potency (SKOV3) | Potency (Tov-21-G) | Potency (Tov112D)

CNC(=O)c1cnn(-c2nc(N)c3ncn([C@@H]4O[C@H](CO)[C@@H](O)[C@H]4O)c3n2)c1
inactive: Potency (CASKI) | Potency (Es-2) | Potency (HeLa) | Potency (Hek293T) | Potency (JEG-3) | Potency (OV90) | Potency (PA-1) | Potency (SKOV3) | Potency (Tov-21-G) | Potency (Tov112D)

Cc1ccc(/C=N/n2c(-c3ccccc3)csc2=S)cc1
inactive: Potency (CASKI) | Potency (Es-2) | Potency (HeLa) | Potency (Hek293T) | Potency (JEG-3) | Potency (OV90) | Potency (PA-1) | Potency (SKOV3) | Potency (Tov-21-G) | Potency (Tov112D)

O=C(c1cc(O)c(O)c(O)c1)c1ccc(O)c(O)c1O
inactive: Potency (CASKI) | Potency (Es-2) | Potency (HeLa) | Potency (Hek293T) | Potency (JEG-3) | Potency (OV90) | Potency (PA-1) | Potency (SKOV3) | Potency (Tov-21-G) | Potency (Tov112D)

CC(C)NCCCC1(C(N)=O)c2ccccc2-c2ccccc21
inactive: Potency (CASKI) | Potency (Es-2) | Potency (HeLa) | Potency (Hek293T) | Potency (JEG-3) | Potency (OV90) | Potency (PA-1) | Potency (SKOV3) | Potency (Tov-21-G) | Potency (Tov112D)
